High-throughput results as filed in PubChem.
Only some compounds are listed: those with a hit (about 2.8% of all), similar ones and a draw of the others.
SNCA expr inhib – inhibitors of alpha-synuclein (SNCA) gene expression; AID 1671194; Potency, µM (highest dose often 57.2 µM), hits mostly inhibitors; 140,000 compounds, 0.17% hits; HEK-293 SNCA-luciferase knock-in, luminescence, 24 h; further: nearly all actives have a fitted effect of over 45% in size
KDM5B inh – blocks human KDM5B histone demethylase activity; Q9UGL1; KDM5B demethylase, FDH-coupled NADH fluorescence (FDH is formaldehyde dehydrogenase); Potency, µM (titrated, usually from 57.7 µM), usual class: inhibitors; 220,000 compounds, 2.6% hits; AID 1347165; further: nearly all actives have a fitted effect of over 70% in size
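Inhibition is measured as reduced NADH fluorescence generation from FDH coupling to formaldehyde release. Truncated KDM5BΔAP at 200 nM final acts on H3K4me3 peptide (12.5 µM in substrate mix) in pH 7.5 HEPES buffer with Tween-20, 30 min, room temperature.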
IP6K1 inhibitor – inhibitors of human IP6K1 | Q92551 | activity change, % (series mostly up to about 58 µM) | IP6K1 kinase, ADP-Glo luminescence, 2 h; hits give low values | 140,000 compounds, 0.81% hits; in the data active means activity change below about -25%
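ADP-Glo luminescence measures ADP made by human IP6K1 during a 2 h RT reaction with ATP/IP6 (mix at 1.3 mM/130 uM); top library doses 57.5 and 19.1 uM final.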
HEK293 viab – cell viability loss counter-screen; HEK-293-SNCA-luc viability, GF-AFC fluorescence, 24 h; Potency, µM (titrated, usually from 57.1 µM), hits mostly cytotoxic; 150,000 compounds, 0.12% hits; further: nearly all actives have a fitted effect of over 30% in size
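HEK-293-SNCA-luc cells (1500/well) plated 24 h, then exposed 24 h to a dilution series; GF-AFC added 30 min at 37C, fluorescence 405/540 nm; normalised to medium-only and DMSO wells, Hill fit.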
IP6K1 conf – confirmation of human IP6K1 inhibitors; shares compounds with IP6K1 inhibitor; recombinant IP6K1 kinase, ADP-Glo luminescence, 2 h; Potency, µM (top dose mostly 49 µM), usual class: inhibitors; 1,200 compounds, 13% hits; AID 1645852; further: nearly all actives have a fitted effect of over 65% in size
Numbers stand for hits. Unless noted, the call rests on the fitted dose curve; in most records, active means well fitted curve in the direction sought with a large enough effect; inconclusive means small, poorly fitted or top-dose-only effect, or another doubt; inactive means no such curve, though single readings can be large; an effect the other way counts as inactive or inconclusive.

For COC(=O)c1c(C)cccc1NS(=O)(=O)c1c(C)nn(C)c1C the results were KDM5B inh inactive.
Screening Cc1ccccc1C(=O)N1CCC(N2C(=O)c3c(c(C)nn3-c3ccccc3)C2C2CC2)C1 (stereo not drawn) returned IP6K1 inhibitor inactive.
`COc1ccccc1CN(C)Cc1ccccc1C` gave KDM5B inh inactive.
For O=C1Nc2ccc(-c3cccc(C(F)(F)F)c3)cc2C(=O)N2CCN(C(=O)NC3CCCCC3)C[C@H]12 the results were SNCA expr inhib inconclusive, KDM5B inh inconclusive, IP6K1 inhibitor inactive and HEK293 viab inactive.
`CC(=O)Nc1cccc(-c2ccc3c(n2)CN(Cc2ccccc2)C(=O)CO3)c1` gave SNCA expr inhib inactive, KDM5B inh inactive, IP6K1 inhibitor inactive and HEK293 viab inactive.
`O=S(=O)(NCc1ccc(F)cc1)c1ccc(N2CCCCS2(=O)=O)cc1` gave SNCA expr inhib inactive, KDM5B inh inactive, IP6K1 inhibitor -32, HEK293 viab inactive and IP6K1 conf inactive.
Screening NC(=S)NNC(=S)NCc1ccccc1 returned KDM5B inh inactive.
`COc1cccc(-c2ccc(NC(=O)C3=C(C(=O)O)CCC3)c(F)c2)c1` gave SNCA expr inhib inactive, IP6K1 inhibitor -27, HEK293 viab inactive and IP6K1 conf inconclusive.
Cn1ncc2c(C(=O)NCc3cccs3)cc(-c3ccccc3)nc21 was read as SNCA expr inhib inconclusive, IP6K1 inhibitor inactive and HEK293 viab inactive.
`CC(NC(=O)C(C)(C)C)C(=O)NCC1CC1` (stereo not drawn) gave KDM5B inh inactive.
For CCc1ccc(CNC(=O)C2CCCN(S(=O)(=O)c3ccc4c(ccn4C)c3)C2)cc1 (stereo not drawn) the results were SNCA expr inhib inactive, KDM5B inh inactive, IP6K1 inhibitor -26, HEK293 viab inactive and IP6K1 conf inactive.
For Cc1cccc(NC(=O)CCc2ncc(-c3ccc(F)cc3)o2)c1C the results were KDM5B inh inactive.
CCOc1cc(Br)c(C2C(C(=O)OC)=C(C)NC3=C2C(=O)c2ccccc23)cc1OCC (stereo not drawn) was read as SNCA expr inhib inactive, KDM5B inh inconclusive, IP6K1 inhibitor -32, HEK293 viab inactive and IP6K1 conf inactive.
Screening CCNc1c(NC(=O)NCc2ccccc2)c(=O)oc2ccccc12 returned KDM5B inh inactive.
Screening Cc1cc(Nc2nc(-c3ccccc3)nc3ccccc23)n[nH]1 returned IP6K1 inhibitor -26, HEK293 viab inactive and IP6K1 conf inconclusive.
Screening CC1=C(C(=O)Nc2ccccc2C(=O)NCCc2ccco2)SCCO1 returned KDM5B inh inactive.
`COCCN1Cc2ccc(NCc3ccccc3)nc2C(C)(C(=O)Nc2ccc(F)cc2)C1` (stereo not drawn) gave SNCA expr inhib inconclusive, KDM5B inh inconclusive, IP6K1 inhibitor inactive and HEK293 viab inactive.
